Inconclusive results are not listed. Active and inactive are the calls of the source. The calls were made as follows, unless noted: active = hit-call score of the fitted dose curve at least 0.9, where 1 is the maximum; inactive = score below 0.9.
How the values were obtained:
[1] = CCTE_Shafer_MEA_acute_LDH: CCTE's Lactate Dehydrogenase Assay for Cytotoxicity in the Neural Acute Assay, Shafer Lab (AID 2284086; active = hit-call score of the fitted dose curve at least 0.9, where 1 is the maximum;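 also: active means LDH release rises above DMSO vehicle level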)
In short: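 Primary rat cortical neurons on 48-well MEA plates, treated on day 13 or 15 post-plating. After the 40-min recording with compound, medium LDH release was read by absorbance at 490 nm. Gain of signal was fitted against DMSO negative control.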

[2] = CCTE_Shafer_MEA_dev_inter_network_spike_interval_mean: CCTE's Neural Network Formation Assay for Mean Inter-network Spike Interval, Shafer Lab (AID 2284047);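 as to AC50: potency for a decrease in mean inter-network spike interval below DMSO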
In short: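 Rat cortical cultures, 1.5 x 10^5 cells/well on 48-well MEA plates; continuous exposure days 0–12, medium and compound refreshed DIV 5, 9. Mean time between consecutive network-spike peaks; AUC across DIV 5/7/9/12; DMSO baseline, negative fitting direction.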

[3] = CCTE_Shafer_MEA_dev_network_spike_number: CCTE's Neural Network Formation Assay for Number of Network Spikes, Shafer Lab (AID 2284048);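 also: synchronized bursts across electrodes counted on days 5 7 9 12 and integrated as AUC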
In short: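 Developing networks of primary rat cortical neurons are treated over 12 days starting at plating, with media and compound fully replaced on DIV 5 and 9. Network spike counts from four recording days are integrated as trapezoidal AUC.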

[4] = CCTE_Shafer_MEA_dev_network_spike_peak: CCTE's Neural Network Formation Assay for Mean Number of Electrodes in Network Spike, Shafer Lab (AID 2284049);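 as to AC50: fitted for loss of signal meaning fewer electrodes in network spikes than DMSO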
In short: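 Rat cortical primary culture, 1.5 x 10^5 cells/well, 48-well MEA (16 electrodes/well). Dosing day 0 through DIV 12, full media/compound exchange DIV 5, 9. AxIS adaptive spike detection; AUC over days 5/7/9/12; loss-of-signal vs DMSO.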

DIO2 (gene 1734) = assay: CCTE_GLTED_hDIO2: CCTE's human Deiodinase 2 (DIO2) Inhibition Assay, Great Lakes Toxicology and Ecology Division (GLTED) Lab (AID 2284050; active = hit-call score of the fitted dose curve at least 0.9, where 1 is the maximum)
In short: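 Cell-free human DIO2 enzyme was incubated with test chemical for 3 h; iodide liberated from substrate was then quantified by the Sandell-Kolthoff reaction (absorbance), run in triplicate. Loss of signal versus DMSO baseline indicated inhibition.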

[5] = CCTE_Shafer_MEA_dev_spike_duration_mean: CCTE's Neural Network Formation Assay for Mean Spike Duration, Shafer Lab (AID 2284051);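 also: mean network spike duration pooled as area under curve over DIV 5 to 12 recordings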;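 as to AC50: potency for a decrease in mean network spike duration versus DMSO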
In short: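 Readout is the average length of network spikes, clustered firing across electrodes, summed over DIV 5, 7, 9 and 12 as area under the curve. Neurons from rat cortex developed networks on MEA plates under continuous 12-day exposure.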

[6] = CCTE_Shafer_MEA_dev_network_spike_duration_std: CCTE's Neural Network Formation Assay for Standard Deviation of Network Spike Duration, Shafer Lab (AID 2284052);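 also: area under curve of spike duration SD across recording days 5 to 12; hits are decreases in network spike duration SD versus DMSO vehicle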
In short: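 Read-out is the trapezoidal area-under-the-curve across recordings made on days 5, 7, 9 and 12, fitted in the negative direction against DMSO baseline. Neurons were primary rat cortical cells treated from day 0, with treatment renewed at each feed.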

[7] = CCTE_Shafer_MEA_dev_per_network_spike_spike_number_mean: CCTE's Neural Network Formation Assay for Mean Number of Spikes in a Network Spike, Shafer Lab (AID 2284053);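 as to AC50: fitted as decrease in spikes per network spike relative to DMSO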
In short: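 Continuous twelve-day exposure of developing rat cortical networks grown over 16 microelectrodes per well; spontaneous firing is captured at four time points, and the per-network-spike spike number is integrated over development by trapezoidal AUC.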

[8] = CCTE_Shafer_MEA_dev_per_network_spike_spike_percent: CCTE's Neural Network Formation Assay for Percent of Spikes in a Network Spike, Shafer Lab (AID 2284054)
In short: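 Rat primary cortical cultures, 1.5 x 10^5 cells/well on MEA. Continuous compound exposure d0–12, medium/compound renewed DIV 5, 9. Network-spike spike % (0.05 s peak window), AUC over 4 recordings, DMSO baseline.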

DIO3 (gene 1735) = assay: CCTE_GLTED_hDIO3: CCTE's human Deiodinase 3 (DIO3) Inhibition Assay, Great Lakes Toxicology and Ecology Division (GLTED) Lab (AID 2284055; active = hit-call score of the fitted dose curve at least 0.9, where 1 is the maximum;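 also: potency is for inhibition seen as loss of released iodide signal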)
In short: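 Cell-free assay with human DIO3 enzyme produced by adenovirus expression; enzyme incubated with test chemical for 3 hours. Liberated iodide then measured by Sandell-Kolthoff absorbance; loss of signal versus DMSO baseline indicates inhibition, run in triplicate.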

[9] = CCTE_Shafer_MEA_dev_LDH: CCTE's Lactate Dehydrogenase Assay for Cytotoxicity in the Neural Network Formation Assay, Shafer Lab (AID 2284068; active = hit-call score of the fitted dose curve at least 0.9, where 1 is the maximum;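 also: exposure for twelve days from plating with re-dosing on DIV 5 and 9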)
In short: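 Cytotoxicity companion to network-formation recordings: rat cortical neurons received compound over 12 days of development, re-dosed at DIV 5 and 9 feeds. Viability was inferred from LDH enzyme activity relative to DMSO.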

[10] = CCTE_Shafer_MEA_dev_AB: CCTE's Alamar Blue Assay for Cytotoxicity in the Neural Network Formation Assay, Shafer Lab (AID 2284083; active = hit-call score of the fitted dose curve at least 0.9, where 1 is the maximum;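 also: resazurin reduction fluorescence as viability of cultured neurons; twelve days of exposure from plating with re-dosing on DIV 5 and 9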)
In short: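 Fluorescent resazurin reduction serves as the viability read-out, with DMSO as negative control and baseline. Cells were primary rat cortical neurons grown on MEA plates and dosed from day 0 to day 12, treatment renewed on DIV 5 and 9.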

[11] = CCTE_Shafer_MEA_dev_mutual_information_norm: CCTE's Neural Network Formation Assay for Mutual Information Normalization, Shafer Lab (AID 2284091);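 as to AC50: mutual information between electrodes summarised as area under curve across four recording days; potency is for a decrease in mutual information relative to DMSO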
In short: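 Developing rat cortical networks on 16-electrode MEA wells are treated throughout formation (DIV 0–12). Shared electrode information is recorded four times, converted to area-under-curve, and fitted for decreases against DMSO vehicle.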

[12] = CCTE_Shafer_MEA_dev_correlation_coefficient_mean: CCTE's Neural Network Formation Assay for Mean Correlation Coefficient, Shafer Lab (AID 2284093);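 as to AC50: well mean pairwise spike train correlation integrated as AUC over recording days 5 to 12; potency fitted for loss of correlation relative to DMSO vehicle wells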
In short: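 Read-out: well-mean correlation coefficient of spike trains between electrode pairs, collapsed over four recording days as trapezoidal area-under-the-curve. Developing rat cortical neuron networks grown on MEAs received test chemical continuously from plating.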

[13] = CCTE_Mundy_HCI_Cortical_Synap_Neur_Matur_NeuriteSpotCountPerNeuriteLength: CCTE's Synaptogenesis and Neurite Maturation Assay in rat cortical cells for Neurite Spot Count per Neurite Length, Mundy Lab (AID 2284210)
In short: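 Primary rat cortical neurons, compound exposure DIV 7–12, 288.33 h endpoint. Hoechst, anti-MAP2 and anti-synaptophysin labelling; neurite-associated puncta per neurite length scored by automated imaging relative to DMSO controls.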

[14] = CCTE_Mundy_HCI_Cortical_Synap_Neur_Matur_BPCount: CCTE's Synaptogenesis and Neurite Maturation Assay in rat cortical cells for Branch Point Count, Mundy Lab (AID 2284211)
In short: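 Branch point number is quantified by automated imaging of fluorescently labelled neurites and synapses in rat primary cortical neurons exposed from DIV 7 to DIV 12. Activity is analysed relative to DMSO negative control.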

[15] = CCTE_Mundy_HCI_Cortical_NOG_NeuriteCount: CCTE's Neurite Outgrowth Assay in rat cortical cells for Neurite Count, Mundy Lab (AID 2284212);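 also: cells fixed about two days after chemical exposure began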
In short: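 Neurite number per cell from high-content imaging of betaIII-tubulin immunostaining, with Hoechst nuclear counterstain.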

[16] = IUF_NPC1b_proliferation_BrdU_72hr: Leibniz Research Institute for Environmental Medicine (IUF) 72-hour Neural Progenitor Cell Bromodeoxyuridine (BrdU) Proliferation Assay (NPC1b) (AID 2284207)
In short: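 Proliferation of primary human neural progenitor cells: 72 h compound treatment at 37C, 5% CO2, pH 7.2-7.6, in EGF/FGF-containing medium. Readout is BrdU uptake (last 16 h) by chemiluminescent ELISA, normalised to DMSO.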

[17] = IUF_NPC1a_proliferation_area_72hr: Leibniz Research Institute for Environmental Medicine (IUF) 72-hour Neural Progenitor Cell Proliferation Area Assay (NPC1a) (AID 2284208)
In short: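 Spheres of 0.3 mm are plated singly in growth-factor medium and exposed from day 0. After three days at 37C and 5% CO2, sphere area is measured by phase contrast imaging, with activity referenced to DMSO.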

[18] = IUF_NPC1_viability_72hr: Viability Assessment at 72 hours in the Leibniz Research Institute for Environmental Medicine (IUF) Neural Progenitor Cell Proliferation Assay (NPC1) (AID 2284209)
In short: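 Human fetal-cortex neural progenitor spheres (0.25–0.35 mm, one per well) grown in EGF/FGF proliferation medium at 37C, pH 7.2-7.6, exposed 72 h without renewal; viability read as alamar blue resazurin-to-resorufin fluorescence relative to DMSO.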

Measured: AC50

O=C(O)CCN(C1(C(=O)NO)CCCC1)S(=O)(=O)c1ccc(Oc2ccc(F)cc2)cc1
inactive: [1]

CCC(C)(C)C(=O)O[C@H]1C[C@@H](C)C=C2C=C[C@H](C)[C@H](CC[C@@H]3C[C@@H](O)CC(=O)O3)[C@H]21
inactive: [3] | [6] | [1] | [11]
active: [2] 506 nM | [4] 688 nM | DIO2 (gene 1734) 64500 nM | [5] 1030 nM | [7] 1100 nM | [8] 844 nM | DIO3 (gene 1735) 97800 nM | [9] 368 nM | [10] 1750 nM | [12] 1510 nM

O=C(OC[C@H]1O[C@@H](OC(=O)c2cc(O)c(O)c(OC(=O)c3cc(O)c(O)c(O)c3)c2)[C@H](OC(=O)c2cc(O)c(O)c(OC(=O)c3cc(O)c(O)c(O)c3)c2)[C@@H](OC(=O)c2cc(O)c(O)c(OC(=O)c3cc(O)c(O)c(O)c3)c2)[C@@H]1OC(=O)c1cc(O)c(O)c(OC(=O)c2cc(O)c(O)c(O)c2)c1)c1cc(O)c(O)c(OC(=O)c2cc(O)c(O)c(O)c2)c1
active: DIO2 (gene 1734) 22400 nM | DIO3 (gene 1735) 14800 nM

CNCc1ccc(NC(=O)c2c[nH]c3c2C(=O)CCC3)cc1
active: [4] 2030 nM | [5] 666 nM | [7] 2490 nM | [9] 865 nM | [11] 755 nM
inactive: [2] | [3] | [6] | [8] | [10] | [12]

NC(=O)NO
not listed: [1] | DIO2 (gene 1734) | DIO3 (gene 1735) | [9] | [10] | [16] | [17] | [18]
inactive: all other assays above

CCOC(=O)c1ccc(C2CCC(NC[C@H](O)COc3ccc(O)c(NS(C)(=O)=O)c3)CC2)cc1 (some centres undefined)
inactive: [1]
active: DIO2 (gene 1734) 105000 nM | DIO3 (gene 1735) 126000 nM

COc1ccc2sc(C(=O)Nc3nnn[nH]3)c(OC(C)C)c2c1
inactive: [1]

CCOc1cccc(-n2cc(C(=O)N3CCN(c4cc(C(=O)O)c5ccccc5c4)CC3)nc2-c2ccc(C)cc2)c1
active: DIO2 (gene 1734) 100000 nM | DIO3 (gene 1735) 140000 nM

CC(C)=CCCC(C)=CC=O
active: DIO2 (gene 1734) 100000 nM | DIO3 (gene 1735) 31300 nM
inactive: [1]

CC[C@H](C)C(=O)O[C@H]1C[C@@H](C)C=C2C=C[C@H](C)[C@H](CC[C@@H]3C[C@@H](O)CC(=O)O3)[C@H]21
inactive: [3] | [6] | [11]
active: [2] 1980 nM | [4] 1560 nM | DIO2 (gene 1734) 82500 nM | [5] 2550 nM | [7] 2220 nM | [8] 1770 nM | DIO3 (gene 1735) 100000 nM | [9] 956 nM | [10] 10000 nM | [12] 16.9 nM

O=C(O)c1cc(N=Nc2ccc(S(=O)(=O)Nc3ccccn3)cc2)ccc1O
inactive: [1]

CCCCCCCCCCCCc1ccccc1
inactive: [1]

CC[C@H]1CC[C@H](NCc2cc3c(cc2OC)[C@H]2C[C@H]2C(=O)N3C)[C@H](c2ccccc2)N1
inactive: [1]

Clc1nc(Cl)c(Cl)c(Cl)c1Cl
active: DIO2 (gene 1734) 14800 nM | DIO3 (gene 1735) 920 nM

Nc1nc2ncc(CNc3ccc(C(=O)N[C@@H](CCC(=O)O)C(=O)O)cc3)nc2c(=O)[nH]1
inactive: [2] | [3] | [4] | [5] | [6] | [7] | [8] | [9] | [11] | [12]

O=P(OC(CCl)CCl)(OC(CCl)CCl)OC(CCl)CCl
active: [4] 2980 nM | [14] 6930 nM
not listed: DIO2 (gene 1734) | DIO3 (gene 1735)
inactive: all other assays above

CCCN(C1CCN(C(=O)C2CCNCC2)CC1)[C@@H]1CCc2ccc(OC)cc2C1
inactive: [1]

COc1cccc(-c2ccc(/C=C\CN3CCCCCC3)cc2Cl)c1
active: DIO2 (gene 1734) 77700 nM | DIO3 (gene 1735) 32800 nM
inactive: [1]

CCCCC(CC)COC(=O)CCCCCCCCC(=O)OCC(CC)CCCC (centres undefined)
inactive: [1]

Cn1cnc([N+](=O)[O-])c1Sc1ncnc2nc[nH]c12
inactive: [1]

CCCCCCc1ccc(O)cc1O
inactive: [1]

On1ccccc1=S
inactive: [1]

O=C1CCC(N2C(=O)c3ccccc3C2=O)C(=O)N1 (centres undefined)
not listed: [1] | DIO2 (gene 1734) | DIO3 (gene 1735) | [10] | [16] | [17] | [18]
inactive: all other assays above

CC[C@H]1OC(=O)[C@H](C)[C@@H](O[C@H]2C[C@@](C)(OC)[C@@H](O)[C@H](C)O2)[C@H](C)[C@@H](O[C@@H]2O[C@H](C)C[C@H](N(C)C)[C@H]2O)[C@](C)(O)C[C@@H](C)C(=O)[C@H](C)[C@@H](O)[C@]1(C)O
not listed: DIO2 (gene 1734) | DIO3 (gene 1735) | [9] | [16] | [17] | [18]
inactive: all other assays above

Cc1[nH]cnc1C[C@H]1CCc2c(C)c3ccccc3n2C1=O
inactive: [1]

Cn1c(=O)c2c(ncn2C)n(C)c1=O
not listed: [1] | DIO2 (gene 1734) | DIO3 (gene 1735) | [9] | [10] | [16] | [17] | [18]
inactive: all other assays above

COc1ccc(-n2nc(C(F)F)cc2-c2ccc(S(C)=O)cc2)cc1 (centres undefined)
inactive: [2] | [3] | [6] | [7] | [8] | [10] | [11] | [12]
active: [4] 1980 nM | [5] 1980 nM | [9] 603 nM
